Rows were chosen to be rich in hits. Some 19% of all compounds tested hit in one or more screens of this group.
TDP1 inh: inhibitors of human tyrosyl-DNA phosphodiesterase TDP1 | recombinant TDP1, AlphaScreen DNA substrate cleavage | 350,000 compounds, 0.28% hits | Potency, µM (series often up to 130 µM), without a hit: at the top dose activity change, negative = inhibition, hits mostly inhibitors | Q9NUW8; also: potency is read from the fitted curve at half-maximal effect; % is scaled to controls: 0 for no effect and ±100 for the full control effect; nearly all actives have a fitted effect of over 40% in size
Target sequence (Q9NUW8 whole entry, looked up): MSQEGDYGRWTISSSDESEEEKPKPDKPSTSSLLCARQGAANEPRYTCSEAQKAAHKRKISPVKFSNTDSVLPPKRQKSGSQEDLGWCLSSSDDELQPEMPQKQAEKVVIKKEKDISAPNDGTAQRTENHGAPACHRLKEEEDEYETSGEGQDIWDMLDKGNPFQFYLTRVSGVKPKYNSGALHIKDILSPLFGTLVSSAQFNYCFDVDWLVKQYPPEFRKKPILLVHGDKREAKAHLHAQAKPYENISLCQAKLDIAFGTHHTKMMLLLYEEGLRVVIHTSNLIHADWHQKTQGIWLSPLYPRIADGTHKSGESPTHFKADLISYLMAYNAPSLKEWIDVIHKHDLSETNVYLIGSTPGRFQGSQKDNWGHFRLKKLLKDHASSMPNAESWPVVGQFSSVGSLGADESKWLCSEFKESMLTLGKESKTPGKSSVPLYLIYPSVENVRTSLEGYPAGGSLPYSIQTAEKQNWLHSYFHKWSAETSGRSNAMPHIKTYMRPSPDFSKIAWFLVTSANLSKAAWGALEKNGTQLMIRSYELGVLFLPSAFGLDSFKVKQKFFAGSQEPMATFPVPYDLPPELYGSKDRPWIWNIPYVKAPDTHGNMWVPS
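Here, a 5' biotin and 3' phosphotyrosine-FITC DNA oligonucleotide reports Tdp1 activity: intact substrate bridges AlphaScreen beads, while cleavage leaves a 3' phosphate and drops signal. All incubations at room temperature.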
TGFb SMAD3 inh: TGF-b pathway inhibition; HepG2 CAGA-GFP TGF-b/SMAD3 reporter, GFP fluorescence, 18 h; TGF-beta stimulated, 500 pg/mL final; Potency, µM (series often up to 46.1 µM), inactives show at the top dose activity, negative = inhibition, hits mostly inhibitors; 410,000 compounds, 1.2% hits; AID 588855; also: potency is read from the fitted curve at half-maximal effect; % is scaled to controls: 0 for no effect and ±100 for the full control effect; nearly all actives have a fitted effect of over 65% in size
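Inhibition of TGF-beta-driven CAGA-GFP reporter expression in HEPG2 cells is measured by cellular GFP fluorescence after 18 h stimulation with 500 pg/mL recombinant TGF-beta in 1% FBS medium at 37 degrees C.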
IL1B secr inh: inflammasome signaling inhibition, IL-1 beta readout; THP-1 LPS/ATP IL-1B secretion, AlphaLISA, 16 h; stronger effect = lower value; activity change, % at 57.5 µM; 360,000 compounds, 4.7% hits; in the data active = activity change below about -50%; inconclusive = mostly about -30% to -49%; also: % is scaled to controls: 0 for no effect and ±100 for the full control effect
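Secreted IL-1B measured by AlphaLISA bead assay after 16 h compound exposure of THP-1 cells; compounds (final up to 57.5 uM) added 1 h before LPS (250 ng/mL) and ATP (1.25 mM) stimulation; lower signal means less secretion.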
TDP1 cell CPT: growth inhibition of DT40 Tdp1-/-;hTDP1 cells with camptothecin (screen for TDP1 inhibitors); chicken DT40 Tdp1-/-;hTDP1 cells + 20 nM CPT, ATP luminescence, 48 h; Potency, µM (top dose mostly 46.2 µM), without a hit: at the highest dose activity change, negative = growth inhibition, usual class: inhibitors; 420,000 compounds, 12% hits; also: potency is read from the fitted curve at half-maximal effect; % is scaled to controls: 0 for no effect and ±100 for the full control effect; nearly all actives have a fitted effect of over 55% in size
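Cell growth measured by CellTiter-Glo luminescence after a minimum 48 h, 37 C compound exposure with 20 nM CPT in Tdp1-knockout DT40 cells stably expressing hTDP1, seeded 400/well; qHTS titration format.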
TDP1 cell noCPT: qHTS for Inhibitors of human tyrosyl-DNA phosphodiesterase 1 (TDP1): qHTS in cells in absence of CPT; 420,000 compounds, 15% hits; Potency, µM (series often up to 46.2 µM), for the others: at the highest dose activity change, negative = growth inhibition, most hits filed as inhibitors; DT40 Tdp1-/- hTDP1 cells, no CPT, ATP luminescence, 48 h; also: potency is read from the fitted curve at half-maximal effect; % is scaled to controls: 0 for no effect and ±100 for the full control effect; nearly all actives have a fitted effect of over 55% in size
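Chicken DT40 Tdp1-/- cells complemented with human TDP1, screened without camptothecin (DMSO vehicle only), 400 cells/well. Compounds pin-transferred, cells incubated at 37 °C for at least 48 hr. Growth read as ATP-dependent luminescence (CellTiter-Glo, 30 min at RT).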
HepG2 tox: kills HepG2 cells in TGF-b inhibitor counter-screen | AID 588856 | HepG2 CAGA-GFP viability, ATP luminescence, 18 h | 410,000 compounds, 0.76% hits | Potency, µM (titrated, usually from 46.1 µM), without a hit: top-dose activity change, negative = cytotoxicity, actives largely listed as cytotoxic; also: potency is read from the fitted curve at half-maximal effect
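HepG2 CAGA-GFP cells (1000/well, DMEM with 1% FBS) received compound, then TGF-beta at 500 pg/mL final, and were incubated 18 hours at 37 degrees C. Viability was read by CellTiter-Glo luminescence. Media-only wells were set as complete cell-killing and DMSO as no toxicity.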
* hit, by the source's call; ? = inconclusive; / = no result given; [ ] = remark or other dose. Unless noted, calls follow the shape of the dose curve; as a rule, active = well fitted curve in the direction sought with a large enough effect; inconclusive = small, poorly fitted or top-dose-only effect, or another doubt; inactive = no such curve, though single readings can be large; an effect the other way counts as inactive or inconclusive.

SMILES	TDP1 inh	TGFb SMAD3 inh	IL1B secr inh	TDP1 cell CPT	TDP1 cell noCPT	HepG2 tox
O=C(COc1ccccc1Cl)N(Cc1ccco1)Cc1ccco1	5%	-2%	/	?	23µM*	-16%
CCC(C)Cn1c(/C=C/c2ccccc2)nc2ccccc21 (stereo not drawn)	/	?	/	9.2µM*	9.2µM*	-55%
CCNC(=O)C1CCCN(c2nn3cc(-c4ccc(C)cc4)nc3s2)C1 (stereo not drawn)	4%	?	/	18µM*	23µM*	-17%
COc1ccc(C=NNC(=O)NN=Cc2ccc(OC)c(OC)c2)cc1OC	/	3%	?	?	21µM*	-59%
O=[N+]([O-])c1ccc(F)c(CN2CCN(c3ncc(Cc4ccccc4)cn3)CC2)c1	/	/	32	?	21µM*	/
O=C(c1ccccc1F)N1CCN(S(=O)(=O)c2ccc3c(c2)OCCO3)CC1	2%	-3%	-16	12µM*	?	-15%
O=C(CSc1ccccn1)Nc1cccc(S(=O)(=O)N2CCCC2)c1	2%	-23%	1	-7%	-8%	-21%
CN1c2ccccc2C2(C)CCCC3=Cc4cc([N+](=O)[O-])cc([N+](=O)[O-])c4OC312 (stereo not drawn)	8%	3%	-2	15µM*	23µM*	-64%
CC(=O)c1cccc(NC(=O)c2ccc(-n3c(C)nnc3C)cc2)c1	2%	-9%	/	5%	0%	0%
CN(C)c1ccc(-c2csc(C(O)c3ccc(F)cc3)n2)cc1 (stereo not drawn)	/	-8%	-19	?	?	-33%
CCN(c1ccc(OC)cc1)S(=O)(=O)c1nnc(NC(=O)CC(C)C)s1	/	-16%	-53*	-20%	2%	-1%
Cc1cccc(S(=O)(=O)Nc2ccc(-c3nc4ccc(C)cc4s3)cc2)c1	3%	13µM*	-12	?	29µM*	-62%
OC(COCc1ccc(Cl)cc1)CN1CCN(CC(O)COCc2ccc(Cl)cc2)CC1 (stereo not drawn)	6%	0%	?	18µM*	15µM*	-43%
N#Cc1ccc(CN2CCC3(CCNCC3)CC2)cc1	/	/	/	?	18µM*	/
COc1ccc(Oc2nc3c(c(=O)n(C)c(=O)n3C)n2C)cc1	/	1%	0	?	-25%	4%
Cc1nc(Nc2ccc3c(c2)OCCO3)c2oc3ccccc3c2n1	2%	5%	-84*	?	21µM*	-28%
CCN1C=C(Cc2ccc(OC)cc2)C2=C(C1)C(c1ccc(OC)cc1)C(C#N)=C(N)O2 (stereo not drawn)	12%	14%	-60*	?	16µM*	-19%
CCOC(=O)c1sc2nc(C)nc(NCc3ccc(Cl)cc3)c2c1C	/	7%	-67*	12µM*	21µM*	-31%
Cc1nnc(SCC(=O)N2c3ccccc3Sc3ccccc32)n1N	2%	-3%	4	-2%	1%	-10%
COc1ccc(CN(CCCN2CCOCC2)C(=O)Nc2ccccc2)cc1OC	1%	6%	-10	-5%	-10%	-16%
CC1CN(S(=O)(=O)c2cccc(C(=O)N(C)C3CCCCC3)c2)CC(C)O1 (stereo not drawn)	/	-10%	38	18µM*	10µM*	-3%
COc1ccc(NC(=O)CCS(=O)(=O)c2nc(-c3ccc4c(c3)OCO4)cc(C(F)(F)F)n2)c(OC)c1	0%	23%	/	?	?	7%
Cn1c(SCC(=O)Nc2cccc(C(=O)O)c2)nnc1-c1cc2cc(Br)ccc2o1	-5%	2%	13	7%	0%	3%
Oc1ccc(OCc2ccccc2)cc1	9%[56.1 µM]	/	/	4µM*	?	/
CC12CCC(C(=O)Nc3ccc(SC(F)F)cc3)(CC1=O)C2(C)C (stereo not drawn)	3%	0%	-81*	?	-27%	-27%
SMILES	TDP1 inh	TGFb SMAD3 inh	IL1B secr inh	TDP1 cell CPT	TDP1 cell noCPT	HepG2 tox
COCCNC(=O)c1ccc2c3n(nc2c1)-c1ccc(Cl)cc1CO3	2%	3%	-9	?	21µM*	5%
O=C(CCn1c(=O)c2cccn2c2cccnc21)NCc1cccc(Br)c1	-3%	1%	/	?	?	-2%
CC(=O)N1CCN(C(=O)/C(C#N)=C/c2ccc3c(c2)OCO3)CC1	8%	-3%	2	4%	5%	-14%
CCc1ccc2nc(SCC(=O)N3CCCCC3)c(C#N)cc2c1	/	-4%	27	?	?	-3%
COc1ccc(NC(=O)CCc2nnc3n(C)c(=O)c4sccc4n23)cc1Cl	6%	-2%	/	-4%	-3%	8%
Cc1ccccc1NC(=O)c1sc2nc3c(cc2c1N)CN(Cc1ccccc1)CC3	6%	1%	/	?	18µM*	-15%
COc1cc(NC(=O)Cn2c(=O)n(Cc3ccccc3)c(=O)c3oc4ccccc4c32)cc(OC)c1	0%	3%	/	-4%	-12%	3%
CCn1ncc(/C=N\NC(=O)c2ccc3c(c2)c(C)c(C)n3Cc2ccccc2)c1C	12%	-3%	-12	-29%	?	-26%
COc1cc2c(-c3ccc4[nH]ccc4c3)c(-c3ccc(C#N)cc3)oc(=O)c2cc1OC	-3%	-19%	9	15µM*	5.8µM*	4%
c1coc(-c2nnc(-c3ccco3)nn2)c1	/	6%	-76*	5.8µM*	12µM*	-21%
CSc1nnc2c(n1)OC1(Nc3ccccc3-2)C(=O)Nc2ccccc21 (stereo not drawn)	0%	-10%	10	?	16µM*	-4%
Cc1cccc(C)c1Nc1nc2ccccc2nc1NS(=O)(=O)c1ccccc1	/	17%	/	?	-15%	-34%
CCc1ccc(OCC(=O)NNC(=O)c2cc(S(=O)(=O)N3CCOCC3)ccc2N2CCCC2)cc1	-2%[56.1 µM]	-5%	-21	-17%	0%	0%
CC1CN(C(=O)c2cc(S(=O)(=O)N(C)c3ccc(F)cc3)ccc2Cl)CC(C)O1 (stereo not drawn)	-1%	-24%	2	2.3µM*	1µM*	-16%
Cc1ccccc1Nc1nnc(-c2ccc(C)c(S(=O)(=O)NCC3CCCO3)c2)c2ccccc12 (stereo not drawn)	/	-19%	/	?	13µM*	-14%
CN(CC(=O)NCc1cccnc1)S(=O)(=O)c1ccc(F)cc1	5%	5%	9	17%	10%	-10%
CSc1ccc(CCNC(=O)c2cc(C)nc3c2c(C)nn3-c2ccccc2)cc1	1%	3%	/	-14%	?	-6%
CCOC(=O)c1cccnc1SCC(=O)N(CC)c1cccc(C)c1	0%	-33%	1	23µM*	?	-27%

Source: PubChem
